Pf Dd2 growth = inhibitors of Plasmodium falciparum Dd2 growth; P. falciparum Dd2 growth, SYBR Green, 72 h; Potency, µM (titrated, usually from 28.9 µM), for the others: at the highest dose activity, negative = inhibition, usual class: inhibitors; hit rate 4.3% among 120,000; active = well fitted inhibition curve with a large enough effect;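 also: plate controls were DMSO vehicle for no effect and reference drug for full effect; nearly all actives have a fitted effect of over 65% in size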
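Infected erythrocytes (Dd2, 0.3% parasitemia, 2.5% hematocrit final) are added to compound in RPMI-1640/Albumax II medium, grown 72 h at 37C in low oxygen, then lysed with saponin/Triton-X containing SYBR Green and read by fluorescence.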
Starred values were filed as active, the others as inactive; i = inactive; [ ] = dose if it differs, or a comment. Many of the other results were omitted from the sample, so hits are more common in it than they were. Potency is read from the fitted curve at half-maximal effect.

SMILES	Pf Dd2 growth
O=C(CCC1CCN(C(=O)CCc2c[nH]c3ccccc23)CC1)NCc1cccnc1	-1%
Clc1ccc(-c2nnc3n2CCN(CC2CC2)C3)cc1	3%[44.1 µM]
CNCCN1C(=O)CC[C@H]2CN(C(=O)CCCn3cnnn3)CC[C@H]21	5%
COCCN1CCC(C(=O)Nc2ccc(Oc3ccccc3F)cc2)CC1	13µM*
COc1ccc(C(=O)N2CCc3nc(C4CC4)nc(-c4ccc(Cl)cc4)c3CC2)cc1	10µM*
CN1C[C@@H](NC(=O)c2ccc(F)cc2)C[C@H]1c1nc(-c2ccncc2)no1	i
O=C(c1ccc2ccccc2n1)N1CCC(c2n[nH]c(=O)n2-c2ccccc2)CC1	12%
Cc1cccc(C)c1NC(=O)c1oc2ccc3c(c2c1C)C(=O)CC(C)(C)O3	-17%
CCc1nc2c(c(-c3ccc(O)cc3)n1)CCN(Cc1ccccc1C(F)(F)F)CC2	1.8µM*
COc1ccc(C(=O)N2CCC(c3n[nH]c(=O)n3Cc3ccc(F)cc3)CC2)cn1	i
COCCn1c(C)cc(C(=O)N2CC(COC)C3(CCNCC3)C2)c1C (configuration not stated)	6%
COC(=O)c1ccccc1NC(=O)c1cc(CN2CCOCC2)on1	-21%
CSC(C)C(=O)N1CCC2(CCC(=O)N(CCc3ccccc3)C2)CC1 (configuration not stated)	3%
Cn1c([C@H]2CCN(C(=O)c3cnccn3)C2)nc2ccccc21	12%[44.1 µM]
COCCN1C(=O)CS(=O)(=O)C12CCN(C(=O)c1cc(F)ccc1F)CC2	-45%
Cc1cc2c(n1-c1ccc(C(=O)NCc3cccc(Br)c3)cc1)CCC(C)C2 (configuration not stated)	11µM*
COc1ccccc1CN1COc2ccc3c(C)cc(=O)oc3c2C1	7.1µM*
COc1cccc(CC(=O)Nc2ccc3c(c2)CN(Cc2ccccc2OC)C(=O)C(C)O3)c1 (configuration not stated)	i
COc1ccc(OC)c(NC(=O)c2c(OC)cc(=O)n3c2CCCC3)c1	7%
Cc1ccc(-c2c(C(=O)NCCc3ccc(Cl)cc3)oc(=O)c3ccccc23)cc1	-8%
O=C(c1ccncc1)N1CCC(N2C(=O)C3(CCCC3)C2c2ccccc2)CC1 (configuration not stated)	i
Cn1ncc2c(C(=O)NC3CC3)cc(-c3cccc(C(F)(F)F)c3)nc21	-22%
O=C1CCSC2(C(=O)N(Cc3ccc(F)cc3)c3ccccc32)N1c1ccccc1 (configuration not stated)	-27%
O=C(C1CCOCC1)N1CCc2nc(OCC3CC3)ccc2C1	-27%
O=C(C1CC1)N1CCC(c2noc(-c3ccccc3)n2)C1 (configuration not stated)	i[5.79 µM]
SMILES	Pf Dd2 growth
CCOCCCNC(=O)Nc1cc(C(=O)NCc2ccc(C(C)C)cc2)ccc1N1CCCC1	4%
CCN1CC(CN(C)Cc2cn(-c3ccccc3C)nc2-c2ccc(OC)c(F)c2)CC1=O (configuration not stated)	10µM*
COc1ccc(N2C(=O)C3(CCCCC3)C2C(=O)O)cc1 (configuration not stated)	7%
CCOc1ccccc1CNC(=O)c1oc2c(c1C)-c1[nH]ncc1CC2	-9%
O=C(NC1CCCCC1)c1ccc2c(c1)sc1nc(-c3ccccc3)cn12	i
O=C(NCCc1ccncc1)C1c2ccccc2C(=O)N(C2CCCCC2)C12CCCCC2 (configuration not stated)	10µM*
CN(C)CCNC(=O)c1nc(-c2ccccc2)cc2[nH]ccc12	i
COc1ccc(-c2ncc3c(n2)OCCN(Cc2ccccc2)C3=O)cc1	1.3µM*
CCOc1ccc(NC(=O)Nc2nnc(N3CCCCC3C)s2)cc1 (configuration not stated)	11µM*
O=c1c(S(=O)(=O)c2ccccc2)cn(Cc2cccc(F)c2)c2cc(N3CCCC3)c(F)cc12	-14%
COc1ccc(C(=O)N2CCC3(CC2)NCCc2c3[nH]c3ccccc23)c(OC)c1	-8%
CCC(CC)n1c(=O)n(CCC(N)=O)c2cc(C(=O)O)cnc21	-6%
CN(C)S(=O)(=O)c1ccc2c(c1)N(CC(=O)N1CCC(C(N)=O)CC1)CCS2	28%
Cc1ccc(NC(=O)CSc2nc3n[nH]c(C)c3c(=N)n2-c2ccccc2C)cc1C	8.9µM*
COc1ccc(-c2cnc(Nc3ccc(CN4CCN(C)CC4)cc3)c3c2CCO3)cn1	6.3µM*
Cc1ccc2cc3cc(C(=O)N4CCN(c5ccccc5)CC4)sc3nc2c1	-7%
Cc1nnc(NC(=O)CSc2nccn2Cc2ccc(F)cc2)s1	29%
CCOc1ccc(-c2cc3c(=O)n(CCNC(=O)c4ccc(Cl)cc4)ccn3n2)cc1	0%
CN1C(=O)C(c2ccccc2)CC12CCN(S(C)(=O)=O)CC2 (configuration not stated)	-7%
Cc1ccc(S(=O)(=O)NCCc2nnc3ccc(SCc4ccccc4C)nn23)cc1	7.9µM*
CN(C1CCCCC1)S(=O)(=O)c1ccc2c(c1)c(=O)c(C(=O)NCc1ccccc1Cl)cn2C	64%
CCCNC(=O)C1CCN(c2ncnc3c2nc2n3CCCCC2)CC1	-9%
CCCn1c(C)cnc1CC1CCCNC1 (configuration not stated)	5%
Cc1ccc(OCCSc2nc3ccc(NC(=O)c4ccc(F)cc4)cc3s2)cc1	21%
CCOc1ccc(C(=O)N2CCC[C@H]2c2nc(-c3ccc(OC)c(OC)c3)no2)cc1OCC	4%
SMILES	Pf Dd2 growth
O=C1O[C@@H]2CN(c3ncccn3)C[C@@H]2N1CCc1ccc(F)cc1	3%
CCCCCN1C(C(=O)c2ccccc2)=C(NC(C)=O)c2ccccc2S1(=O)=O	24%
CC[C@H]1CN(C(=O)Nc2cccc(C(F)(F)F)c2)CC[C@H]1CC(=O)N[C@@H](CO)CC(C)C	-29%
COc1ccc(CNC(=O)c2cc3c(-c4ccc(Cl)cc4)nn(C)c3s2)cc1	-16%
COc1ccc(-c2nn(-c3ccccc3)cc2CN2CCCC(C)(O)C2)c(F)c1 (configuration not stated)	i
O=c1[nH]nc2n1CCN(S(=O)(=O)c1ccc3c(c1)CCCC3)CC2	i
Cc1ccc(NC(=O)Cn2nc(Cc3ccncc3)c3ccccc3c2=O)c(Cl)c1	6%
CN1C(=O)C(c2ccccc2)CC12CCN(C(=O)C1CCCC1)CC2 (configuration not stated)	-2%
CCOC(=O)C1(C)C=C(Nc2ccc(Br)cc2)C(=O)N1c1ccccc1 (configuration not stated)	-3%
O=C1CSC2(C(=O)N(Cc3cccc(C(F)(F)F)c3)c3ccccc32)N1c1ccc(F)c(F)c1 (configuration not stated)	11µM*
CC(C)(C)OC(=O)N1CCC(c2c(C(=O)NCc3ccc(F)cc3)cnn2-c2ccc(F)cc2)CC1	-12%
CCOc1ccc(S(=O)(=O)n2nc(C)c(S(=O)(=O)N3CCCCC3)c2C)cc1	7%
Clc1ccc(Nc2c(-c3ccccc3Cl)nc3ccc(Cl)cn23)cc1	i
O=C(NCCNc1cccnc1)C1CCC(=O)N(CCc2ccc(Cl)cc2)C1 (configuration not stated)	-5%
O=C(CC1CCCCC1)NC1CCN(c2cnn(CC3CC3)c(=O)c2)CC1	i
COCCN1C(=O)c2ccccc2C(C(=O)Nc2ccc(C(N)=O)cc2)C12CCCCC2 (configuration not stated)	-5%
O=C(CCn1ccn2nc3c(c2c1=O)CCCC3)Nc1ccc(F)cc1	i

Bioassay records deposited in PubChem BioAssay by National Center for Advancing Translational Sciences (NCATS).
